Several values for one entry are separate records, joined by “and”; a condition that tells them apart may be missing. Equal entries are not always repeated. Results filed as inconclusive are left out. A number with no mark means an inactive call. Activity calls are given as the source filed them. Unless noted, calls come from the whole dose curve; as a rule, active = well fitted curve in the direction sought with a large enough effect; inconclusive = small, poorly fitted or top-dose-only effect, or another doubt; inactive = no such curve, though single readings can be large; an effect the other way counts as inactive or inconclusive.

Assay [1] deals with Calcium and integrin-binding protein 1 (Homo sapiens) (UniProt Q99828). As to the kind of experiment: Validation qHTS for Identification of Calcium Integrin Binding protein 1 (CIB1) Competitor (AID 1508618). Note: % is set by controls: 0 for no effect and ±100 for the full control effect. The gist of the method: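 CIB1-GST (1 uM final) incubated 15 min at room temperature with compounds (up to 114 uM), then FITC-labelled alphaIIb peptide (100 nM) added. FP read (Ex 480/Em 540) after 15 min, pH 7.4 buffer containing 5 mM CaCl2.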
Chain of Calcium and integrin-binding protein 1 (Homo sapiens) (Q99828 whole entry, looked up): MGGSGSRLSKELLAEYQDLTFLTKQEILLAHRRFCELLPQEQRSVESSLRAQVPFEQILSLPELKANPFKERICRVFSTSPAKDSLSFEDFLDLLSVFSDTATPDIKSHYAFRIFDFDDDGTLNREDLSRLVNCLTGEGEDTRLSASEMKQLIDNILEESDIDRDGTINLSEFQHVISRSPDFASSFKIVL
Background: qHTS replaces the single test concentration by a dilution series.

Assay [2] shares this target. The assay can be described thus: Primary qHTS for Identification of Calcium Integrin Binding Protein 1 (CIB1) Competitor (AID 1508620).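 Note: GST tagged CIB1 binding a fluorescein labelled alphaIIb integrin peptide tracer; top concentration of the series differs between compounds; % is set by controls: 0 for no effect and ±100 for the full control effect.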 The gist of the method: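 CIB1-GST (1 uM final) and compound incubated 15 min at room temperature before adding FITC-alphaIIb peptide tracer (100 nM final). Competition for binding read by fluorescence polarization (ex 480, em 540) after another 15 min at room temperature.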

Assay [3] in a line: Primary qHTS for small molecule stabilizers of the endoplasmic reticulum resident proteome: Secreted ER Calcium Modulated Protein (SERCaMP) assay (AID 1508630). Note: % is set by controls: 0 for no effect and ±100 for the full control effect. The gist of the method:
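The SH-SY5Y reporter protocol was run at 3 concentrations up to 38.3 uM (primary) or 11 concentrations (follow-up): 16 h compound, 100 nM thapsigargin for 4 h, then extracellular luciferase luminescence.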

Assay [4] is described as follows: A High-Content qHTS Against Drug Library for the Identification of Small Molecules that Inhibit DYT1 Early Onset Primary Dystonia-Associated Cell Pathology (AID 1645839; calls by dose curve; note: series mostly up to about 46 µM). The gist of the method:
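High-content imaging quantified EGFP-TorsinA mislocalization in HEK293-derived cells inducibly expressing DYT1 mutant torsinA, after 48 h exposure to compound given together with tetracycline induction. Cell count served as a toxicity channel alongside %pathology.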

The target of assay [5] is Cytochrome P450 2D6 (Homo sapiens) (UniProt P10635). As to the kind of experiment: Cytochrome P450 family 2 subfamily D member 6 (CYP2D6) small molecule antagonists: luciferase biochemical (cell-free) qHTS assay (AID 1645840; active = well fitted curve in the direction sought with a large enough effect in the repeat runs; an effect the other way counts as inactive or inconclusive; note: nearly all actives have a fitted effect of over 55% in size; note: potency is the fitted concentration of half-maximal effect). The gist of the method:
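P450-Glo CYP2D6 system: proluciferin substrate converted by enzyme to luciferin, read by luminescence proportional to activity. Enzyme-substrate mix with compound 10 min at room temperature, then NADPH regeneration 1 h before detection reagent.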

Assay [6] deals with Cytochrome P450 2C9 (Homo sapiens) (UniProt P11712). The assay can be described thus: Cytochrome P450 family 2 subfamily C member 9 (CYP2C9) small molecule antagonists: luciferase biochemical (cell-free) qHTS assay (AID 1645842; active = well fitted curve in the direction sought with a large enough effect in the repeat runs; an effect the other way counts as inactive or inconclusive; note: nearly all actives have a fitted effect of over 55% in size; note: potency is the fitted concentration of half-maximal effect). The gist of the method: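 P450-Glo CYP2C9 system: proluciferin substrate with enzyme in mix containing 0.4% BSA, 10 min at room temperature, then NADPH regeneration solution added and incubated 1 h at 37C. Detection reagent stopped reaction; luminescence read after 20 min as RLU.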
Chain of Cytochrome P450 2C9 (Homo sapiens) (P11712 whole entry, looked up): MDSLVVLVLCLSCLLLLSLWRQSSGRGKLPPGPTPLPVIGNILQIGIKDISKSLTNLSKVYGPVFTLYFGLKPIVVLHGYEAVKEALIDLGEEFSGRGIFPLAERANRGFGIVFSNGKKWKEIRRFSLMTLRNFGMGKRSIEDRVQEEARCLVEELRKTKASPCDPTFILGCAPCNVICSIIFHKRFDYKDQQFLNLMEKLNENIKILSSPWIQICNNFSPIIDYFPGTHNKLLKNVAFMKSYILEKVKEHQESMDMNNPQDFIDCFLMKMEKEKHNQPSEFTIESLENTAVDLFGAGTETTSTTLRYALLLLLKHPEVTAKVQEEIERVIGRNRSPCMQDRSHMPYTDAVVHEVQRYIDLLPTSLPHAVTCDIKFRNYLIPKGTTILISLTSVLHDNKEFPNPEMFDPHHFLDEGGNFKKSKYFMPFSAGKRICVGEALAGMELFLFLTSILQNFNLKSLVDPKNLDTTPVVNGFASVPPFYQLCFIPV

The next assay concerns the target Papain (Carica papaya) (UniProt P00784). As to the kind of experiment: Primary qHTS assay for inhibitors of the protease papain (AID 1645873).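 Note: papain turnover of Z-FR-AMC read as the AMC fluorescence gain over 10 min; series mostly up to about 50 µM; % is set by controls: 0 for no effect and ±100 for the full control effect.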
Assay [7] is described as follows: Primary qHTS for inhibitors of nuclear receptor binding SET domain protein 2 (NSD2) in an isogenic RCH-ACV NSD2 p.E1099K mutant (9B) (AID 1645876). Note: nearly all actives have a fitted effect of over 70% in size. Note: potency is the fitted concentration of half-maximal effect.
Assay [8] can be described thus: Primary qHTS for inhibitors of nuclear receptor binding SET domain protein 2 (NSD2) in an RCH-ACV wild type WT cells (2C) (AID 1645877). Note: nearly all actives have a fitted effect of over 70% in size. Note: potency is the fitted concentration of half-maximal effect.
In assay [9] the target is Rap guanine nucleotide exchange factor 3 (Homo sapiens) (UniProt O95398). The assay can be described thus: Confirmatory qHTS for antagonist of cAMP-regulated guanine nucleotide exchange factor 3 (EPAC1) (AID 1645880).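 Note: plate controls were DMSO only for no effect and full effect of the ATA control for full effect; nearly all actives have a fitted effect of over 55% in size.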 The gist of the method:
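Released BODIPY-GDP fluoresces less than Rap1-bound BODIPY-GDP; the signal is followed at 480/540 nm at 5-min intervals over 30 min, after 5 min at room temperature. Reactions contain 100 nM EPAC1, 250 nM RAP1B-BODIPY-GDP and 50 uM GDP; results are normalized to ATA and DMSO.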

Assay [10] has the same target. As to the kind of experiment: Confirmatory qHTS for agonist of cAMP-regulated guanine nucleotide exchange factor 3 (EPAC1) (AID 1645881).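 Note: EPAC1 catalysed release of BODIPY-GDP from Rap1B seen as fluorescence loss; 100% = effect of cAMP agonist control; nearly all actives have a fitted effect of over 75% in size.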
Assay [11] has as its target Rap guanine nucleotide exchange factor 4 (Homo sapiens) (UniProt Q8WZA2). The assay can be described thus: Confirmatory qHTS for agonist of cAMP-regulated guanine nucleotide exchange factor 4 (EPAC2) (AID 1645884).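 Note: nucleotide exchange releases bodipy-GDP from Rap1 and this lowers its fluorescence; % is set by controls: 0 for no effect and ±100 for the full control effect; nearly all actives have a fitted effect of over 65% in size.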
Assay [12] shares this target. The assay can be described thus: Confirmatory qHTS for antagonist of cAMP-regulated guanine nucleotide exchange factor 4 (EPAC2) (AID 1645885). Note: % is set by controls: 0 for no effect and ±100 for the full control effect; nearly all actives have a fitted effect of over 25% in size.

Chain of Papain (Carica papaya) (P00784 whole entry, looked up, the tested form may be a part): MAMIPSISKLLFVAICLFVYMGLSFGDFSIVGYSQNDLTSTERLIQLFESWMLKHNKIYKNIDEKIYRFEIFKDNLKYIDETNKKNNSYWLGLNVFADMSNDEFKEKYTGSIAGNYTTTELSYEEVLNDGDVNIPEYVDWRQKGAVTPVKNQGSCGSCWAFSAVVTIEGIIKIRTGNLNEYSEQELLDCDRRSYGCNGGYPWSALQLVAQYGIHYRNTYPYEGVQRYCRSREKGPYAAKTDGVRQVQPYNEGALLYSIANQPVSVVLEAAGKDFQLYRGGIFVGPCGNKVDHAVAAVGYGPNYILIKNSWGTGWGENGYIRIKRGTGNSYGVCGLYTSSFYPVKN
Chain of Cytochrome P450 2D6 (Homo sapiens) (P10635 whole entry, looked up): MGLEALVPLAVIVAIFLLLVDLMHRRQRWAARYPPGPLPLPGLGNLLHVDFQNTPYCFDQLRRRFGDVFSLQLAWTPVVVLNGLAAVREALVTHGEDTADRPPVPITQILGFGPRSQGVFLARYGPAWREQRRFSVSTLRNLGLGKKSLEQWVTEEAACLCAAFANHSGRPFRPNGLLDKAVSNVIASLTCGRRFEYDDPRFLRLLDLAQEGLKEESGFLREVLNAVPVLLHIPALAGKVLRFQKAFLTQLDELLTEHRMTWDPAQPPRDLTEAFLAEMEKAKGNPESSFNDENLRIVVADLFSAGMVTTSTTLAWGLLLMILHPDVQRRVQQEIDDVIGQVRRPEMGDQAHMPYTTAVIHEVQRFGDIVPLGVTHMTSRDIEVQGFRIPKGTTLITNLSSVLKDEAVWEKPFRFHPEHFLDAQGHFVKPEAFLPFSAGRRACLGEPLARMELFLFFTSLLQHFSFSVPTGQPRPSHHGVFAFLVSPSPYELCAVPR
Chain of Rap guanine nucleotide exchange factor 4 (Homo sapiens) (Q8WZA2 whole entry, looked up): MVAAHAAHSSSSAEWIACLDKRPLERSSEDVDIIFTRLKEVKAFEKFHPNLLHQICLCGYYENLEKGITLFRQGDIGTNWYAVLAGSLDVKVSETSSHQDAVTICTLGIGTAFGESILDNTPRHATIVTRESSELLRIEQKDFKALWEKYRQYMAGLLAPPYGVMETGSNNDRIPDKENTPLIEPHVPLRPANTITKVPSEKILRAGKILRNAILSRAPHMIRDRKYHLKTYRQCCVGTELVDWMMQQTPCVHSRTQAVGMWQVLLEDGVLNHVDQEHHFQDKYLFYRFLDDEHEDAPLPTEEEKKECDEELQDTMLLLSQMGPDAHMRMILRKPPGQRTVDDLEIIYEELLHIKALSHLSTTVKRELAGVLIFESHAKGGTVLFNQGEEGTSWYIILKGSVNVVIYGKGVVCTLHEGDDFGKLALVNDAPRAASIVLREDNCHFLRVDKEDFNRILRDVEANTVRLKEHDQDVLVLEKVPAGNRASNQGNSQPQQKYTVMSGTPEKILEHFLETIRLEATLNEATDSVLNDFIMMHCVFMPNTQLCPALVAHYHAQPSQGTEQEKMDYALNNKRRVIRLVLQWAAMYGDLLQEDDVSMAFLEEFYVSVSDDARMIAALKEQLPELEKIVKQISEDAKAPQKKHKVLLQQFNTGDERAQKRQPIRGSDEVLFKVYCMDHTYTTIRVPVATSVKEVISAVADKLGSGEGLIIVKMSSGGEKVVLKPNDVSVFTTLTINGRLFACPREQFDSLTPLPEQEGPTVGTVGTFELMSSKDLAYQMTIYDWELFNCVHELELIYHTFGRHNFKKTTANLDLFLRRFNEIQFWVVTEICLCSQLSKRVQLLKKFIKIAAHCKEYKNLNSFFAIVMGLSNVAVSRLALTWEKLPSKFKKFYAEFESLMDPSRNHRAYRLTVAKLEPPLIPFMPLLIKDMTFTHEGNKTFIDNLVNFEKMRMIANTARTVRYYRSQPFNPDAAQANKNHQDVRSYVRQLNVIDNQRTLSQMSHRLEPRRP
Chain of Rap guanine nucleotide exchange factor 3 (Homo sapiens) (O95398 whole entry, looked up): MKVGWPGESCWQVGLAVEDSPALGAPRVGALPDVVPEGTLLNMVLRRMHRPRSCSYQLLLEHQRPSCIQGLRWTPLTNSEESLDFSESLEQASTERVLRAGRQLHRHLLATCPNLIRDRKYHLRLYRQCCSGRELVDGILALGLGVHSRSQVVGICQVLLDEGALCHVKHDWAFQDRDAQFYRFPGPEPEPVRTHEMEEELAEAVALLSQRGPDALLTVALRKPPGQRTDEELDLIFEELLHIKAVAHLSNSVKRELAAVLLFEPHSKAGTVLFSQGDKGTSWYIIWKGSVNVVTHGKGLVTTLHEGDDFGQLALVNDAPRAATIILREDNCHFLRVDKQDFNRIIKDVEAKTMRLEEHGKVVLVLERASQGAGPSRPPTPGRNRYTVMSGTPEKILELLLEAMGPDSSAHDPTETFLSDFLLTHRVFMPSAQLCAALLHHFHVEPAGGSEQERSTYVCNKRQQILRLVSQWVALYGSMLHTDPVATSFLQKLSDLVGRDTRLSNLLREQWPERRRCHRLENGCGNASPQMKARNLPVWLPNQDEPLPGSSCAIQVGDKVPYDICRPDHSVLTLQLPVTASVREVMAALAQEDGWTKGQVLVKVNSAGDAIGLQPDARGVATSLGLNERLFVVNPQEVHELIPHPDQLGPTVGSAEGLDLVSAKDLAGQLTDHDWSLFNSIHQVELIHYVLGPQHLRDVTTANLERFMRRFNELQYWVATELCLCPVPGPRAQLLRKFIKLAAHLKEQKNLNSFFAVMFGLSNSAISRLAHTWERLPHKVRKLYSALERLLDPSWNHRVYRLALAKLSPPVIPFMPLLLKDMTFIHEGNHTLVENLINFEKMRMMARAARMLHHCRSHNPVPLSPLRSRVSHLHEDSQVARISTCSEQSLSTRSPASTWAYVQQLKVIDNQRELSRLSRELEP

`CNC1(C)C2CCC(C2)C1(C)C` (stereo unspecified): the result in assay [1] was inactive. Besides, the Potency result (in assay [2]; in assay [3]; in assay [4]; in assay [5]; in assay [6]; with Papain (Carica papaya)) was “inactive” throughout. Moreover, the Potency entry in [7] and in [8] was “inactive” throughout.
Turning to `COc1ccc(CN(CCN(C)C)c2ccccn2)cc1`, in assay [1], the result was inactive. Moreover, the Potency entry (in assay [2]; in [3]; in assay [4]; in assay [6]; with Papain (Carica papaya); in assay [7]) was “inactive” throughout. Moreover, the Potency entry in assay [8] is “inactive”. Further, in assay [5], the Potency is 195 nM (active) and 213 nM (active).
On to `O=c1[nH]c(=O)n([C@H]2C[C@H](O)[C@@H](CO)O2)cc1Br`, for which, in assay [1], the result was inactive. Also, the Potency entry (in assay [2]; in [3]; in assay [4]; in assay [5]; in assay [6]; in the assay with Papain (Carica papaya)) was “inactive” each time. Besides, the Potency is 0.841 µM (active) in [7] and 0.75 µM (active) in assay [8].
`C[N+](C)(C)CCCCCCCCCC[N+](C)(C)C`: the outcome in assay [1] was inactive. The Potency result (in [2]; in assay [3]; in [4]; in assay [5]; in [6]; with Papain (Carica papaya)) was “inactive” each time. The Potency entry in assay [7] was “inactive”.
For the compound `CCO/C([O-])=N/c1c[n+](N2CCOCC2)no1`, the result in [1] was inactive. Besides, the Potency entry (in [2]; in assay [3]; in [4]; in assay [5]; in assay [6]; with Papain (Carica papaya)) was “inactive” each time. Moreover, the Potency entry in assay [7] and in assay [8] was “inactive” in each case.
Turning to `Cc1scc2c1N(C(=O)CN1CCN(C)CC1)c1ccccc1NC2=O`, in assay [1], the outcome was inactive. Also, the Potency entry (in assay [2]; in [3]; in assay [4]; in [5]; in [6]; with Papain (Carica papaya)) was “inactive” each time. The Potency result in assay [7] and in [8] was “inactive” each time.
In the case of `C=CCc1ccccc1OCC(O)CNC(C)C` (stereo unspecified), the outcome in assay [1] was inactive. In addition, the Potency entry (in assay [2]; in assay [3]; in assay [4]; in [6]; with Papain (Carica papaya); in assay [7]) was “inactive” throughout. In addition, the Potency entry in assay [8] is “inactive”. Besides, the Potency in [5] was 6.92 µM (active) and 8.49 µM (active).
Regarding `CCCN(CCC)C(=O)C(CCC(=O)O)NC(=O)c1ccccc1` (stereo unspecified), the outcome in [1] was inactive. Moreover, the Potency entry (in [2]; in assay [3]; in [4]; in [5]; in assay [6]; with Papain (Carica papaya)) was “inactive” throughout. Besides, the Potency entry in assay [7] was “inactive”.
`NC(Cc1ccc(Cl)cc1)C(=O)O` (stereo unspecified): the outcome in assay [1] was inactive. The activity change, negative = inhibition is -1.79% [at 1.07 µM] in assay [2], 5.71% [at 0.91 µM] in assay [5] and 10.6% [at 0.91 µM] in [6]. In addition, the Potency entry (in assay [3]; in the assay with Papain (Carica papaya)) was “inactive” each time. The % pathology change, negative = correction in [4] is -28% [at 0.369 µM]. Besides, the outcome in assay [7] was “inactive [at 0.588 µM]”.
For `O=C(CCNNC(=O)c1ccncc1)NCc1ccccc1`, the result in assay [1] was inactive. In addition, the Potency result (in [2]; in assay [3]; in [4]; with Papain (Carica papaya); in assay [7]; in [8]) was “inactive” throughout. For the same compound, the Potency was 15.5 µM (active) in assay [5] and 5.49 µM (active) in assay [6].
As for `Cc1nc2ccccn2c(=O)c1CCN1CCC(C(=O)c2ccc(F)cc2)CC1`, the result in [1] was inactive. Moreover, the Potency result in assay [2], in assay [3], in [4], in [6] and in assay [7] was “inactive” in each case. In addition, the Potency in assay [5] was 2.19 µM (active).
`O=C1CC2(CCCC2)CC(=O)N1CCCCN1CCN(c2ncccn2)CC1`: in [1], the outcome was inactive. For the same compound, the Potency result (in assay [2]; in assay [3]; in assay [4]; in assay [6]; with Papain (Carica papaya); in assay [7]) was “inactive” throughout. Moreover, the Potency result in assay [8] was “inactive”. Also, the Potency in [5] is 17.4 µM (active) and 13.5 µM (active).
`CCCN(CCC)CCc1cccc2c1CC(=O)N2`: in assay [1], the result was inactive. For the same compound, the Potency result (in [2]; in assay [3]; in assay [4]; in assay [6]; with Papain (Carica papaya); in assay [7]) was “inactive” in each case. For the same compound, the Potency in [5] was 2.75 µM (active).
For the compound `CC(C)NNC(=O)c1ccncc1`, the outcome in assay [1] was inactive. In addition, the Potency entry (in assay [2]; in assay [3]; in [4]; in assay [5]; in assay [6]; with Papain (Carica papaya)) was “inactive” each time. The Potency entry in assay [7] and in [8] was “inactive” in each case.
`CN(C)C(=O)Oc1ccc[n+](C)c1`: in [1], the result was inactive. Besides, the Potency result (in assay [2]; in [3]; in [4]; in [5]; in assay [6]; with Papain (Carica papaya)) was “inactive” in each case. Also, the Potency entry in [7] and in assay [8] was “inactive” each time.
`CN(C(=O)CCCOc1ccc2[nH]c(=O)ccc2c1)C1CCCCC1`: the result in [1] was inactive. The Potency entry (in assay [2]; in assay [3]; in [4]; in assay [5]; with Papain (Carica papaya); in [8]) was “inactive” throughout. For the same compound, the Potency in [6] was 13.8 µM (active).
On to `CC1=NS(=O)(=O)c2cc(Cl)ccc2N1`, for which the result in assay [1] was inactive. For the same compound, the Potency result (in [2]; in [3]; in assay [4]; in assay [5]; in assay [6]; with Papain (Carica papaya)) was “inactive” in each case. Further, the Potency result in [7] and in assay [8] was “inactive” each time.
As for `Cc1ccc(=O)n(-c2ccccc2)c1`, in assay [1], the result was inactive. For the same compound, the Potency result (in assay [2]; in assay [3]; in assay [4]; in [5]; in assay [6]; with Papain (Carica papaya)) was “inactive” each time. The Potency entry in assay [7] and in assay [8] was “inactive” throughout.
In the case of `NC/C=C/C(=O)O`, the outcome in [1] was inactive. Besides, the Potency result (in assay [2]; in assay [3]; in [4]; in assay [5]; in [6]; in the assay with Papain (Carica papaya)) was “inactive” in each case. Besides, the Potency entry in assay [7] and in assay [8] was “inactive” each time.
With `CCn1cc(C(=O)O)c(=O)c2cc3c(cc21)OCO3`, in assay [1], the outcome was inactive. Besides, the Potency result in [2], in assay [3], in [4], in assay [5], in [6] and in [7] was “inactive” in each case. Besides, in assay [8], the Potency result was “inactive”.
On to `Cc1cccc(C)c1NC(=O)C(C)N` (stereo unspecified), for which the outcome in assay [1] and in assay [9] was inactive. The Potency entry (in assay [2]; in [3]; in assay [4]; in [5]; in [6]; with Papain (Carica papaya)) was “inactive” each time. For the same compound, the Potency result in [10], in assay [11] and in assay [12] was “inactive” each time.
`CC(=O)OCC1=C(C(=O)O)N2C(=O)[C@@H](NC(=O)Cc3cccs3)[C@H]2SC1`: in assay [1], the result was inactive. The Potency result (in assay [2]; in [3]; in assay [4]; in assay [5]; in assay [6]; with Papain (Carica papaya)) was “inactive” throughout. Further, the Potency result in assay [7] was “inactive”.

These data come from PubChem BioAssay (NCATS).
